# Measurements reported in PubChem BioAssay AID1851 (National Center for Advancing Translational Sciences (NCATS), 2009).
# Where “and” joins values, the source holds several entries; their conditions need not be identical. Equal values may be shown once. The whole screen tested about 16,000 compounds, of which about 5,700 (36%) were called active. Not shown: some 24% with an inconclusive outcome. Some of the results follow. Unmarked numbers belong to inactive results. Calls come from the whole dose curve; as a rule, active = well fitted curve in the direction sought with a large enough effect; inconclusive = small, poorly fitted or top-dose-only effect, or effect the other way; inactive = no such curve, though single readings can be large or run the other way.
# Target: Cytochrome P450 1A2 (Homo sapiens) (UniProt P05177)
# Sequence (P05177 whole entry, looked up): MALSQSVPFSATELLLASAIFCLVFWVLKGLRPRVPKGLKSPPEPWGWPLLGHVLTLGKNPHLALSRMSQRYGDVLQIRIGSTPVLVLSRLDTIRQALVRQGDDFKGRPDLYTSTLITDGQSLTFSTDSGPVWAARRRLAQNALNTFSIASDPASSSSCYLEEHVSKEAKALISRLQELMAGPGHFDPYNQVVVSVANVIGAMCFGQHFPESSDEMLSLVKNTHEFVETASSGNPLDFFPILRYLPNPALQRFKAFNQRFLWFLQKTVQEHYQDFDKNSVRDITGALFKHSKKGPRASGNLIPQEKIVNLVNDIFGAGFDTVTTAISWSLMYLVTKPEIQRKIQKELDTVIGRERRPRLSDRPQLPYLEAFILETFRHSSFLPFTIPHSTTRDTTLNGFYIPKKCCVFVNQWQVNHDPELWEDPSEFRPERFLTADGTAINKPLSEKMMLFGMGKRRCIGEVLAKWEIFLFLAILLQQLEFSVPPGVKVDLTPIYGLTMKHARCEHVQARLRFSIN
# Assay: Cytochrome panel assay with activity outcomes
# Conditions: recombinant CYP, pro-luciferin dealkylation, luminescence, p450-cyp1a2; series mostly up to 57.1 µM
# % is set by controls: 0 for no effect and ±100 for the full control effect.
SMILES,AC50,"activity, negative = inhibition"
CC1CN=C(Nc2cccc3ccccc23)S1 (stereo not drawn),2000 nM (active),
O=P(O)(O)CCP(=O)(O)O,,0.113% [at 11.4 µM]
C=CCN1C(=O)c2ccccc2Sc2ccc(C(=O)N3CCC4(CC3)OCCO4)cc21,inactive,
C[N+]1(C)CCN(c2ccccc2)CC1,inactive,
O=C(c1csnn1)N1CCC2(CC1)CN(Cc1ccncc1)C2,10000 nM (active),
CCCN(CCC)[C@@H]1CCc2cccc(O)c2C1,inactive,
CC(C)(O/N=C(\C(=O)N[C@@H]1C(=O)N2C(C(=O)[O-])=C(C[n+]3ccccc3)CS[C@@H]12)c1csc(N)n1)C(=O)O,inactive,
NC[C@H](CS(=O)(=O)O)c1ccc(Cl)cc1,inactive,
CC(O)(CS(=O)(=O)c1ccccc1)C(=O)Nc1cccc(C(F)(F)F)c1 (stereo not drawn),inactive,
c1ccc(N2CCCC3(CCNCC3)C2)cc1,inactive,
CCOP(=O)(OCC)C(NC(C)=O)C(Cl)(Cl)Cl (stereo not drawn),inactive,
C[C@H](N)Cc1c[nH]c2ccc(OCc3cccs3)cc12,1.58 µM (active) and 126 nM (active),
CO[C@@H](C)[C@](O)(C(=O)OCC1=CCN2CC[C@@H](O)[C@H]12)C(C)C,,-7.03% [at 25.6 µM]
N#Cc1ccc(CN2CCC3(CC2)CCN(C(=O)Oc2ccccc2)CC3)cc1,inactive,
O=C(C[C@H](c1ccccc1)c1c(O)c2ccccc2oc1=O)c1ccccc1,,-12.6% [at 2.29 µM]
CN1CC[C@@]23c4ccccc4N[C@H]1[C@]21CCN(C)[C@@H]3Nc2ccccc21,,-4.88% [at 25.6 µM]
O=C(O)CCCc1ccc(N(CCCl)CCCl)cc1,inactive,
NCCP(=O)(O)O,,-12.9% [at 11.4 µM]
C[C@H](c1ccccc1)N1CCN([C@@H](C)c2ccccc2)CC1,,-16% [at 2.29 µM]

SMILES,AC50,"activity, negative = inhibition"
Clc1cncc(N2CCNCC2)n1,2000 nM (active),
CCn1c(O)c(C(c2ccccn2)c2c(O)n(CC)c(=S)[nH]c2=O)c(=O)[nH]c1=S,inactive,
C[N+](C)(C)CCCCCC[N+](C)(C)C,inactive,
CCCN1CCC[C@H](c2cccc(O)c2)C1,inactive,
CC(=O)Nc1ccccc1C(=O)OCc1ccc(C(=O)c2ccccc2)cc1,inactive,
NC(=O)CN1CCCC1=O,inactive,
CCOC(=O)[C@@H]1[C@@H]2c3ccccc3-c3ccccc3[C@H]2C[C@H]1O,631 nM (active),
CC(=O)NBr,inactive,
COc1ccc(C(=O)OC2C[C@H]3CC[C@@H](C2)N3C)cc1OC (stereo partly drawn),inactive,
CCCOc1ccc2[nH]cc(C3=CCNCC3)c2n1,126 nM (active),
NC[C@@H](CC(=O)O)c1ccc(Cl)cc1,inactive,
COc1cc(C[C@H](C)N)c(OC)cc1I,6.31 µM (active) and 12.6 µM (active),
Clc1cnc(Oc2ccc(Oc3ncc(Cl)cc3Cl)cc2)c(Cl)c1,inactive,
NC[C@H](O)c1ccc(O)cc1,inactive,
CN1C(=O)CCS(=O)(=O)[C@@H]1c1ccc(Cl)cc1,inactive,
CCCCc1ccc2nc(NC(=O)OC)[nH]c2c1,501 nM (active),
COC(=O)C1=CCCN(C)C1,inactive,
COc1ccc2c(c[n+](C)c3c4cc5c(cc4ccc23)OCO5)c1OC,10000 nM (active),
O=[N+]([O-])O[C@H]1CO[C@H]2[C@H]1OC[C@@H]2O[N+](=O)[O-],inactive,
